Experiment [1] can be described thus: qHTS Assay for Identifying Gametocytocidal Compounds (AID 743244; active = well fitted curve in the direction sought with a large enough effect; an effect the other way counts as inactive or inconclusive;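 note: % is set by controls: 0 for no effect and ±100 for the full control effect; actives lower the fluorescent signal which means gametocytes are killed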). To be noted: P. falciparum 3D7 stage III-V gametocytes, alamarBlue, 72 h; max response: stronger effect = lower value. The method in brief:
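Compounds are pinned into medium, gametocytes (stage III–V, 3D7, 20,000 cells/well) added, and plates held 72 h at 37 °C in 5% CO2. AlamarBlue follows for 24 h before fluorescence reading.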
For orientation: Quantitative high-throughput screening tests each substance at several concentrations.

Experiment [2] can be described thus: qHTS profiling for inhibitors of Plasmodium falciparum (3D7) proliferation (AID 743322).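 Note: infected erythrocytes exposed to compound for 72 h before lysis; 100% = DMSO vehicle wells and 0% = 0.29 µM artemisinin.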 To be noted: P. falciparum 3D7 proliferation; at 28.7 µM (top of the series) unless noted. The method in brief:
(§1)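 Erythrocytes infected with P. falciparum (0.3% parasitemia, 2.5% hematocrit) incubated with compounds 72 h at 37 C, 5% CO2. Lysis with saponin/Triton buffer containing SYBR Green I, overnight at room temperature in the dark; DNA fluorescence (485/535 nm) normalised to 0.29 uM artemisinin and DMSO.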

A short description of experiment [3]: qHTS profiling for inhibitors of Plasmodium falciparum (DD2) proliferation (AID 743323). To be noted: lower = more inhibition; at 28.7 µM (top of the series) unless noted. Put shortly:
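Parasite proliferation measured via DNA-dye fluorescence, as uninfected erythrocytes lack DNA. Cultures at 0.3% parasitemia and 2.5% hematocrit incubated 72 h with compound; signal scaled between vehicle and 0.29 uM artemisinin wells.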

Experiment [4] can be described thus: qHTS profiling for inhibitors of Plasmodium falciparum (HB3) proliferation (AID 743324; active = well fitted curve in the direction sought with a large enough effect; an effect the other way counts as inactive or inconclusive;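 note: 100% = DMSO vehicle wells and 0% = artemisinin-treated control wells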). To be noted: Plasmodium falciparum HB3 blood-stage proliferation; at 28.7 µM (top of the series) unless noted. Put shortly: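 P. falciparum HB3 grown in erythrocytes (0.3% parasitemia, 2.5% hematocrit final) with compound for 72 h at 37 C, 5% CO2. Parasite DNA detected by SYBR Green after saponin/triton lysis overnight; normalized to 0.29 uM artemisinin and DMSO.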

A short description of experiment [5]: qHTS profiling of the MIPE4 collection as inhibitors of Plasmodium falciparum (3D7) proliferation (AID 743344).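 Note: scaled between DMSO vehicle wells and 0.29 µM artemisinin as full inhibition.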 To be noted: P. falciparum 3D7 in erythrocytes, SYBR Green DNA fluorescence, 72 h; at 28.5 µM (top of the series) unless noted. The method in brief: as §1
Experiment [6] can be described thus: qHTS profiling of the MIPE4 collection as inhibitors of Plasmodium falciparum (DD2) proliferation (AID 743345). To be noted: P. falciparum Dd2 in erythrocytes, SYBR Green DNA, 72 h; at 28.5 µM (top of the series) unless noted. The method in brief: as §1
A short description of experiment [7]: qHTS profiling of the MIPE4 collection as inhibitors of Plasmodium falciparum (DD2) proliferation (Rep 2) (AID 743346). To be noted: P. falciparum Dd2 in erythrocytes, SYBR Green DNA, 72 h; at 28.5 µM (top of the series) unless noted. Put shortly:
as §1

A short description of experiment [8]: qHTS profiling of the MIPE4 collection as inhibitors of Plasmodium falciparum (HB3) proliferation (AID 743347).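 Note: plate controls were DMSO vehicle wells for no effect and artemisinin wells for full effect.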 To be noted: P. falciparum HB3 in erythrocytes, SYBR Green DNA, 72 h; at 28.5 µM (top of the series) unless noted. The method in brief:
as §1

Each structure is given as a SMILES string. “And” between values parts separate entries of the source, which are not always exact repeats. Equal entries are not always repeated. Results filed as inconclusive are left out. The source made the active and inactive calls. Unless noted, the rule behind the calls is not given here.

`O=C(O)CCc1ccc(NCc2cccc(Oc3ccccc3)c2)cc1`: the max response in experiment [1] is 20.3% (inactive). In addition, the remaining parasite growth % (stronger effect = lower value) in experiment [2] was found to be 29.5%. Further, the activity, percent of control in experiment [3] is 102%. The compound further displayed a remaining proliferation (% of control), lower = more inhibition in experiment [4] of 98.6%. The same compound came in with a parasite growth, % of DMSO control in experiment [5] of 93.6%. The parasite growth remaining, % of DMSO control (lower = more inhibition) in experiment [6] amounted to 87.8%. Besides, the parasite growth, % of control (lower = inhibition) in experiment [7] stood at 210%.
For the compound `S=C(NCc1ccc2c(c1)OCO2)N1CCN(c2ncnc3c2oc2ccccc23)CC1`, in experiment [1], the max response is -9.54% (inactive). Moreover, the remaining parasite growth % (stronger effect = lower value) in experiment [2] stood at 75.4%. In addition, the activity, percent of control in experiment [3] turned out to be 87.1%. The compound also yielded a remaining proliferation (% of control), lower = more inhibition in experiment [4] of 28.7%. For the same compound, the parasite growth, % of DMSO control in experiment [5] was determined as 20.8% [at 57.5 µM]. The parasite growth remaining, % of DMSO control (lower = more inhibition) in experiment [6] is 66.7% [at 57.5 µM]. Further, the parasite growth, % of control (lower = inhibition) in experiment [7] is 63.5% [at 57.5 µM]. In addition, the growth, % of control in experiment [8] came out at 30.4% [at 57.5 µM].
Turning to `Cc1cc(SCc2sc(-c3ccc(C(F)(F)F)cc3)nc2C)ccc1OCC(=O)O`, in experiment [1], the max response was 25.7% (inactive). Besides, the remaining parasite growth % (stronger effect = lower value) in experiment [2] is 106% and 98.8%. The activity, percent of control in experiment [3] is 99.9% and 82.6%. The remaining proliferation (% of control), lower = more inhibition in experiment [4] was 77.3% and 39.3%. The parasite growth, % of DMSO control in experiment [5] came to 64.2%. Moreover, the parasite growth remaining, % of DMSO control (lower = more inhibition) in experiment [6] is 96.2%. Further, the parasite growth, % of control (lower = inhibition) in experiment [7] came out at 50.7%. In addition, the growth, % of control in experiment [8] is 96.6%.
In the case of `NC(=O)C1CCCc2c1[nH]c1ccc(Cl)cc21` (configuration not stated), in experiment [1], the max response is 9.85% (inactive). Further, the remaining parasite growth % (stronger effect = lower value) in experiment [2] is 100%. Further, in experiment [3], the activity, percent of control was found to be 94.6%. The compound further yielded a remaining proliferation (% of control), lower = more inhibition in experiment [4] of 95%. Further, the parasite growth, % of DMSO control in experiment [5] was found to be 92%. Moreover, the parasite growth remaining, % of DMSO control (lower = more inhibition) in experiment [6] came to 112%. Moreover, the parasite growth, % of control (lower = inhibition) in experiment [7] is 145%. In experiment [8], the growth, % of control was 106%.
As to `C[C@@H]1C[C@H]2[C@@H]3CCC4=CC(=O)C=C[C@]4(C)C3(F)[C@@H](O)C[C@]2(C)[C@@]1(O)C(=O)CO` (some centres not stated), the max response in experiment [1] is 2.96% (inactive). In addition, the remaining parasite growth % (stronger effect = lower value) in experiment [2] amounted to 109%. In addition, the activity, percent of control in experiment [3] worked out at 95.7%. The remaining proliferation (% of control), lower = more inhibition in experiment [4] turned out to be 85.9%. This compound gave a parasite growth, % of DMSO control in experiment [5] of 71.2%. Besides, in experiment [6], the parasite growth remaining, % of DMSO control (lower = more inhibition) was determined as 96%. Also, the parasite growth, % of control (lower = inhibition) in experiment [7] was 146%. In addition, the growth, % of control in experiment [8] stood at 95.5%.
With `CCOc1ccn(-c2ccc(F)cc2)c(=O)c1C(=O)Nc1ccc(Oc2ccnc(N)c2Cl)c(F)c1`, the max response in experiment [1] is 18.8% (inactive). For the same compound, in experiment [2], the remaining parasite growth % (stronger effect = lower value) is 83.7%. Also, in experiment [3], the activity, percent of control was 56.6%. For the same compound, the remaining proliferation (% of control), lower = more inhibition in experiment [4] was determined as 36.7%. Besides, the parasite growth, % of DMSO control in experiment [5] was determined as 41.2%. In experiment [6], the parasite growth remaining, % of DMSO control (lower = more inhibition) turned out to be 80.4%. Further, the parasite growth, % of control (lower = inhibition) in experiment [7] is 36%. This compound also showed a growth, % of control in experiment [8] of 73%.
`CCCS(=O)(=O)Nc1ccc(F)c(C(=O)c2c[nH]c3ncc(-c4ccc(Cl)cc4)cc23)c1F`: the max response in experiment [1] was 14.6% (inactive). Also, the remaining parasite growth % (stronger effect = lower value) in experiment [2] came out at 17.1%. The activity, percent of control in experiment [3] came out at 22.9%. In experiment [5], the parasite growth, % of DMSO control is 17.9%. Besides, in experiment [6], the parasite growth remaining, % of DMSO control (lower = more inhibition) came out at 24%. The parasite growth, % of control (lower = inhibition) in experiment [7] was 52.1%.
As to `Nc1nccc(-c2ccc3noc(-c4ccc(Cl)cc4)c3c2)n1`, in experiment [1], the max response is -14.8% (inactive). Further, the remaining parasite growth % (stronger effect = lower value) in experiment [2] worked out at 77.1%. In addition, the activity, percent of control in experiment [3] stood at 76.1%. The remaining proliferation (% of control), lower = more inhibition in experiment [4] amounted to 81.1%. Also, the parasite growth, % of DMSO control in experiment [5] was found to be 85.1%. For the same compound, in experiment [6], the parasite growth remaining, % of DMSO control (lower = more inhibition) was 92.5%. Further, the parasite growth, % of control (lower = inhibition) in experiment [7] stood at 79.2%. Also, in experiment [8], the growth, % of control worked out at 33.5%.
In the case of `CCC(=O)N[C@H]1CC[C@H](C(=O)N(C)c2ccc(-c3nc4ccccc4o3)cc2)C1`, the max response in experiment [1] is 65.6% (inactive). Moreover, the remaining parasite growth % (stronger effect = lower value) in experiment [2] stood at 58.5%. The activity, percent of control in experiment [3] was 55.3%. The compound also returned a parasite growth, % of DMSO control in experiment [5] of 28.4%. The parasite growth remaining, % of DMSO control (lower = more inhibition) in experiment [6] is 65.1%. For the same compound, the parasite growth, % of control (lower = inhibition) in experiment [7] was 41.7%.
In the case of `Cc1ccccc1C(C(=O)NC1CCCC1)N(C(=O)Cn1cnc2ccccc21)c1cccc(F)c1` (configuration not stated), in experiment [1], the max response is -12.2% (inactive). For the same compound, the remaining parasite growth % (stronger effect = lower value) in experiment [2] came to 45.1%. The activity, percent of control in experiment [3] came to 58.9%. The compound also registered a remaining proliferation (% of control), lower = more inhibition in experiment [4] of 34.4%. The same compound had a parasite growth, % of DMSO control in experiment [5] of 72.9%. Also, in experiment [6], the parasite growth remaining, % of DMSO control (lower = more inhibition) was found to be 65.6%. In addition, in experiment [7], the parasite growth, % of control (lower = inhibition) is 38%. This compound also yielded a growth, % of control in experiment [8] of 97.9%.
For the compound `Cc1cc(Nc2nc(N[C@@H](C)c3ncc(F)cn3)ncc2Cl)n[nH]1`, the max response in experiment [1] was 8.89% (inactive). Besides, the remaining parasite growth % (stronger effect = lower value) in experiment [2] came out at 108%. Further, the activity, percent of control in experiment [3] was found to be 100%. This compound also returned a parasite growth, % of DMSO control in experiment [5] of 6.82%. The parasite growth remaining, % of DMSO control (lower = more inhibition) in experiment [6] amounted to 8.04%. For the same compound, the parasite growth, % of control (lower = inhibition) in experiment [7] was found to be 21.5%. Besides, the growth, % of control in experiment [8] came out at 10.9%.

(Values after PubChem BioAssay (NCATS).)
